Here are results for 13 molecules from PubChem BioAssay (NCI).

Assay in all cases: NCI-60 one-dose screen, 48 h (100 = growth as untreated, 0 = no growth, -100 = all killed)
Common to all, as to conditions: 10 µM unless noted

For assay [1], the system named is HCT-15 colon.
Assay [2] concerns HT29 colon.
The test system of assay [3] is SNB-75 CNS.
Assay [4] relates to SNB-19 CNS.
In assay [5] the test system is U251 CNS.
The test system of assay [6] is SK-MEL-5 melanoma.
The test system of assay [7] is UACC-62 melanoma.
In assay [8] the test system is LOX IMVI melanoma.
The test system of assay [9] is SK-MEL-28 melanoma.

Several values for one entry are separate records, joined by “and”; a condition that tells them apart may be missing. Equal entries are not always repeated. The panel holds about 83,000 compounds, 20% with a hit somewhere; the sample as a whole holds those more often.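 Results are percent growth after 48 hours of single-concentration exposure. 100 means growth as in untreated cells, lower positive values show inhibition; negative values down to -100 show cell death.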 A number with no mark means an inactive call. Activity calls are given as the source filed them. Rule for the calls: active = growth percent below 10; inactive = the rest.

Take `COC(=O)c1nc(N)nc(C(=O)OC)c1C(=O)c1cccc2ccccc12`: the growth was 102% in [1]; 104% in assay [2]; 104% in assay [3]; 103% in [4]; 108% in assay [5]; 98.9% in assay [6]. In addition, the growth in assay [7] is 97.2%; in assay [8], 95.3%; in assay [9], 106%.

In the case of `NC(=O)Cc1nc(O)cc(=O)[nH]1`, the growth in [1] is 96.9%; in [2], 93.2%; in assay [3], 88.1%; in [4] it was 96.9%; in [5], 89.4%; in assay [6], 104%. The growth in [7] was 98%; in assay [8] it was 105%; in assay [9] it was 113%.

For `NCCSSC/C=C\CSSCCN`, the growth is 102% in assay [1]; 106% in assay [2]; 91.6% in assay [3]; 105% in [4]; 92.1% in assay [5]; 97.2% in assay [6]. For the same molecule, the growth was 105% in assay [7], 97.5% in assay [8] and 115% in [9].

As to `O=C(O)c1c2c(nc3ccccc13)Cc1ccccc1-2`, the growth is 103% in assay [1]; 109% and 101% in [2]; 99.6% and 101% in assay [3]; 108% and 101% in [4]; 101% and 103% in assay [5]; 110% and 102% in [6]. Moreover, the growth is 105% and 92.9% in [7]; 99.9% and 90.1% in [8]; 109% and 98.4% in assay [9].

Regarding `COc1ccc2nccc(Cl)c2c1`, the growth was 109% in assay [1]; 104% in [2]; 91.1% in [3]; 103% in assay [4]; 97.6% in [5]; 102% in [6]. For the same molecule, the values for the growth in assay [7], in [8] and in assay [9] were 89.6%, 97.9% and 110%, respectively.

Turning to `CCOC(=O)NC(N)=O`, the growth in assay [1] is 105% and 98%; in assay [2], 99.9% and 106%; in assay [3] it was 84.3% and 87.6%; in assay [4] it was 103% and 100%; in assay [5], 101% and 96.4%; in assay [6], 101%. Besides, the growth in assay [7] is 103%; in [8], 97.9% and 94.7%; in assay [9] it was 112% and 108%.

For `Cc1ccc2cccc([N+](=O)[O-])c2n1`, the growth in assay [1] was 105% and 96.9%; in assay [2], 99% and 96%; in assay [3], 106% and 79.5%; in [4], 109% and 99%; in [5], 105% and 103%; in assay [6], 99.1% and 105%. Also, the growth was 102% in assay [7]; 100% and 94.8% in [8].

As for `CN(C)C(=S)N(C)C`, the growth in assay [1] is 102%; in [2] it was 95.6%; in assay [3], 86.3%; in [4], 110%; in assay [5], 105%; in assay [6] it was 108%. In addition, the growth in assay [8] is 98.4%; in assay [9], 118%.

For the molecule `O=C1C=CC(n2cc(F)c(=O)[nH]c2=O)O1` (stereo not drawn), the growth was 57.8% in [1]; 39.4% in [2]; 79.8% in assay [3]; 79% in assay [4]; 82.2% in [5]; 60.4% in assay [6]. The growth in assay [7] was 44.5%; in [8] it was 54.8%.

Consider `CCNC1=CC(=O)c2ncccc2C1=O`, for which the growth in assay [1] is 10.8%; in [2], 8.49% (active); in [3], -91% (active); in assay [4], 19.6%; in assay [5], 30.7%; in assay [6], -98.3% (active). In addition, the growth in assay [7] was -95.3% (active); in [8] it was -35.3% (active); in assay [9], -37% (active).

As for `CC(=O)Oc1ccc(C(c2ccc(OC(C)=O)cc2)c2ccccn2)cc1`, the growth is 84.3% and 76.4% in assay [1]; 91.8% and 87.1% in assay [2]; 56.7% and 80.9% in assay [3]; 104% and 98.8% in [4]; 96% and 96.2% in [5]; -7.6% (active) in assay [6]. In addition, the growth in assay [7] is 96.5% and 89.4%; in assay [8], 90.3% and 77.5%; in assay [9], 107%.

As for `CCNCc1ccccc1`, the growth in [1] was 112%; in assay [2], 98.8%; in assay [3], 102%; in assay [4] it was 109%; in assay [5] it was 101%; in [6], 108%. Moreover, the growth in assay [7] was 100%; in assay [8], 97.8%.

As to `O=C1c2ccccc2CN1c1ccccc1`, the growth was 107% in [1]; 82.4% in [2]; 102% in assay [3]; 88.9% in assay [4]; 101% in assay [5]; 96.5% in assay [6]. Further, the figures for the growth in [7], in [8] and in assay [9] were 85.9%, 113% and 120%, respectively.
